# Rows were chosen to be rich in hits. Some 3.1% of all compounds tested hit in one or more screens of this group.
# SKOV3 invasion – Primary qHTS assay for Inhibitors of ovarian cancer metastasis using an organotypic tumor microenvironment (TME) model | SKOV3ip1-GFP adhesion/invasion on 3D omental model, fluorescence | Potency, µM (highest dose often 45.8 µM), for inactives: top-dose activity change, negative = inhibition, usual class: inhibitors | hit rate 0.1% among 46,000;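 also: potency is read from the fitted curve at half-maximal effect; plate controls were DMSO wells for no effect and tomatine positive control wells for full effect; nearly all actives have a fitted effect of over 65% in size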
#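 Primary human omental fibroblast/mesothelial 3D culture pre-formed 48 h. SKOV3ip1-GFP cells added with compounds (0.36-46 umol/L), incubated 2 h RT/16 h 37 C, fixed; GFP cells quantified at 488/509 nm.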
# S16 F2sN tox – Cell viability qHTS assay in S16 Pmp22-F2sN cells. S16 Pmp22-F2sN Schwann cells viability, CellTiter-Glo, 24 h. Potency, µM (highest dose often 57.5 µM), without a hit: top-dose activity change, negative = cytotoxicity, hits mostly cytotoxic. hit rate 0.48% among 43,000; also: potency is read from the fitted curve at half-maximal effect; % is scaled to controls: 0 for no effect and ±100 for the full control effect; nearly all actives have a fitted effect of over 65% in size
#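 CellTiter-Glo counter-screen, qHTS, 1536-well. Cells: S16(c9) Pmp22-F2sN, 500-1,000/well in DMEM + 10% FBS. Cpd 23 nL pin transfer, 24 h, 37C/5% CO2. Read: luminescence, CCD imager.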
# p53null 39C kill – qHTS Screen for Compounds that Selectively Target Cancer Cells with p53 Mutations: Cytotoxicity of p53 Null Cells at the Nonpermissive Temperature. hit rate 0.97% among 55,000. Potency, µM (doses to about 46.1 µM), without a hit: top-dose activity, negative = cell killing, hits mostly cytotoxic. H1299 p53-null (neo) cells, 39C, ATPlite viability, 24 h;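 also: potency is read from the fitted curve at half-maximal effect; 0% = DMSO only and -100% = full killing by 100 µM tamoxifen; nearly all actives have a fitted effect of over 50% in size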
#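 H1299 lung cancer cells, p53-null (H1299-neo) or expressing p53 A138V (H1299-p53A138V), were plated overnight at 37C, then exposed to compounds at up to 46 uM for 24 hr at 39C. Viability was read by ATP-based luminescence.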
# PMP22 txn – Cell-based coincidence reporter assay to measure PMP22 gene transcription in S16 Pmp22-F2sN cells - Primary screen; S16 Pmp22-F2sN Schwann cells (luciferase reporters placed in the Pmp22 gene), FLuc/NLuc coincidence luminescence, 24 h; Potency, µM (series often up to 57.5 µM), for the others: top-dose activity change, negative = inhibition, actives largely listed as inhibitors; hit rate 2% among 43,000; active = clear falling dose curves in both reporters; inconclusive = both reporters move, but less clearly or upward; inactive = either reporter flat; the % is the NLuc reporter signal; also: potency is read from the fitted curve at half-maximal effect; % is scaled to controls: 0 for no effect and ±100 for the full control effect
#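 S16(c9) Schwann cells with FLuc/NLuc coincidence reporter in the Pmp22 3' UTR; compounds pin-transferred, 24 h at 37C. Dual-luciferase read: FLuc first, then NLuc after Stop&Glo, each 10 min at room temperature.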
# p53null 32C tox – qHTS Screen for Compounds that Selectively Target Cancer Cells with p53 Mutations: Cytotoxicity of p53 Null Cells at the Permissive Temperature; H1299-neo p53 null cells, ATP luminescence, 24 h, 32C; Potency, µM (series often up to 46.1 µM), inactives show at the highest dose activity change, negative = cytotoxicity, hits mostly cytotoxic; hit rate 0.62% among 55,000;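 also: potency is read from the fitted curve at half-maximal effect; 0% = DMSO only and -100% = full killing by 100 µM tamoxifen; nearly all actives have a fitted effect of over 55% in size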
#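 H1299-neo (p53 null) cells, 600/well, treated 24 h at 32C with compound up to 46 uM; ATPlite luminescence viability, normalized to DMSO and 100 uM tamoxifen; AC50 by Hill fit.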
# mTORC1 inh – Acumen qHTS Assay for Inhibitors of the mTORC1 Signaling Pathway in MEF (Tsc2-/-, p53-/-) Cells: Sytravon; AID 493208, 2011; hit rate 0.78% among 44,000; Potency, µM (highest dose often 38.3 µM), for inactives: top-dose activity change, negative = inhibition, most hits filed as inhibitors; Tsc2-/- p53-/- MEF, phospho-rpS6 immunofluorescence/PI, 24 h;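 also: potency is read from the fitted curve at half-maximal effect; plate controls were DMSO for no effect and rapamycin for full effect; nearly all actives have a fitted effect of over 50% in size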
#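 Read-out: phospho-S6 Alexa-488 intensity over PI intensity per well, scored as % active cells using thresholds from rapamycin (7.5 nM) and DMSO controls. Tsc2-/-, p53-/- MEFs exposed to compound for 24 h; PI cell count recorded as viability.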
# NLuc saturating – Biochemical NLuc saturation counterscreen for small molecule modulators of PMP22 gene expression - Nano-Glo assay; shares compounds with PMP22 txn; Secreted NLuc enzyme (filtered S16 cell medium), Nano-Glo luminescence; Potency, µM (highest dose often 57.5 µM), without a hit: at the highest dose activity change, negative = inhibition, most hits filed as inhibitors; hit rate 4% among 690; also: potency is read from the fitted curve at half-maximal effect; % is scaled to controls: 0 for no effect and ±100 for the full control effect
# NLuc Km ctr – Biochemical coelenterazine-based NLuc counterscreen for small molecule modulators of PMP22 gene expression - Km assay. secreted NLuc enzyme, coelenterazine luminescence, Km conditions. shares compounds with PMP22 txn. Potency, µM (highest dose often 57.5 µM), for the others: at the highest dose activity change, negative = inhibition, actives largely listed as inhibitors. AID 1508639, 2021. hit rate 5% among 690; also: potency is read from the fitted curve at half-maximal effect; % is scaled to controls: 0 for no effect and ±100 for the full control effect
# FLuc ctr PMP22 – Biochemical FLuc counterscreen for small molecule modulators of PMP22 gene expression. shares compounds with PMP22 txn. purified P. pyralis FLuc, luminescence, 10 min. Potency, µM (titrated, usually from 57.5 µM), without a hit: at the top dose activity, negative = inhibition, actives largely listed as inhibitors. 690 tested, under 10 active. AID 1508640, 2021; also: % of control where 0% means no effect
# Target sequence (P08659 whole entry, looked up): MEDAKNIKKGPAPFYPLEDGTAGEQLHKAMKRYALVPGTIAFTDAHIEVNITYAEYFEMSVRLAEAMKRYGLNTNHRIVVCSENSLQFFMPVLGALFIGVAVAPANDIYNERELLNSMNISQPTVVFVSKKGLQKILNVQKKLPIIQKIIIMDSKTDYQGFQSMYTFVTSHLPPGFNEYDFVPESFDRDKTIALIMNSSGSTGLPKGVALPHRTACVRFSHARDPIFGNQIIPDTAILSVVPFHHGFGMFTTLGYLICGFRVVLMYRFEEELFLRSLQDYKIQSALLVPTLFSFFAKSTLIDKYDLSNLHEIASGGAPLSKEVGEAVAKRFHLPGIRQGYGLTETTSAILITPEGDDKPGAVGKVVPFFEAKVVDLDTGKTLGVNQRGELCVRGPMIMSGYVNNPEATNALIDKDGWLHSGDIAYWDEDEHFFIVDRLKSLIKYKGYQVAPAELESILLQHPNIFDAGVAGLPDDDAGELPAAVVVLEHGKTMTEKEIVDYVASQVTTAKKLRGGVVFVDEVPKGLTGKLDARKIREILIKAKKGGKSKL
# S16 viab conf – Cell viability qHTS assay in S16 Pmp22-F2sN cells - Confirmatory screen; Potency, µM (titrated, usually from 57.5 µM), without a hit: top-dose activity change, negative = viability loss, usual class: cytotoxic; AID 1508641, 2021; S16 Schwann cells viability, CellTiter-Glo ATP luminescence, 24 h; shares compounds with PMP22 txn; hit rate 7% among 690; also: potency is read from the fitted curve at half-maximal effect; % is scaled to controls: 0 for no effect and ±100 for the full control effect
# PMP22 txn conf – Cell-based coincidence reporter assay to measure PMP22 gene transcription in S16 Pmp22-F2sN cells - Confirmatory screen. hit rate 22% among 690. S16 Schwann cells Pmp22-F2sN, dual luciferase, 24 h. shares compounds with PMP22 txn. Potency, µM (highest dose often 57.5 µM), inactives show at the highest dose activity change, negative = inhibition, actives largely listed as inhibitors; active = clear falling dose curves in both reporters; inconclusive = both reporters move, but less clearly or upward; inactive = either reporter flat; the % is the FLuc reporter signal; also: potency is read from the fitted curve at half-maximal effect
# PMP22 HiBiT cnf – Cell-based HiBiT reporter assay to measure PMP22 protein expression in S16 Pmp22-HiBiT cells - Confirmatory screen; 95 tested, under 10 active; Potency, µM (series often up to 27.9 µM), for the others: at the highest dose activity change, negative = inhibition, usual class: inhibitors; shares compounds with PMP22 txn; S16 Schwann cells Pmp22-HiBiT, luminescence, 48 h
# Target sequence (P25094 whole entry, looked up): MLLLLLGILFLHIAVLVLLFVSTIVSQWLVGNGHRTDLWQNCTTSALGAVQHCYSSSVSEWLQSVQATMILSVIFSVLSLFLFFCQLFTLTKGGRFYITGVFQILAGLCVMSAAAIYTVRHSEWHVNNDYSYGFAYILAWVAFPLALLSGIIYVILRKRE
# An asterisk follows results filed as active; i = inactive; ? = inconclusive; . = not tested or not shown; [ ] = another dose, or the depositor's remark. Unless noted, calls follow the shape of the dose curve; as a rule, active = well fitted curve in the direction sought with a large enough effect; inconclusive = small, poorly fitted or top-dose-only effect, or another doubt; inactive = no such curve, though single readings can be large; an effect the other way counts as inactive or inconclusive.
SMILES,SKOV3 invasion,S16 F2sN tox,p53null 39C kill,PMP22 txn,p53null 32C tox,mTORC1 inh,NLuc saturating,NLuc Km ctr,FLuc ctr PMP22,S16 viab conf,PMP22 txn conf,others
Cc1ccc(C)c(NC(=O)Cn2c(=O)n(Cc3ccccc3)c(=O)c3oc4ccccc4c32)c1,11%,0%,-16%,19µM*,2%,-2%,-12%,-1%,-12%,?,?,PMP22 HiBiT cnf=?
Cc1ccc(C)c(NC(=O)Cn2c(=O)n(Cc3ccco3)c(=O)c3ccc(C(=O)NC4CCCC4)cc32)c1,-2%,2%,6%,?,13%,?,.,.,.,.,.,
C[C@H](CCC(=O)O)[C@H]1CC[C@H]2[C@H]3[C@@H](CC[C@]12C)[C@@]1(C)CC[C@@H](O)C[C@H]1C[C@@H]3O,1%,.,.,.,.,.,.,.,.,.,.,
Cc1ccc(C(=O)Nc2ccc(S(=O)(=O)N3CCC(c4nc5ccccc5s4)CC3)cc2)cc1,-13%,8%,-9%,12µM*,-6%,2%,0%,5%,6%,-47%,15µM*,PMP22 HiBiT cnf=?
CCc1ccccc1Nc1nn2c(=O)c3ccc(C(=O)Nc4cc(C)cc(C)c4)cc3nc2s1,1%,16%,-16%,7.3µM*,13%,-10%,-4%,?,-3%,22µM*,12µM*,PMP22 HiBiT cnf=-8%
CCN(C(=O)CSc1nc2ccccc2nc1Cc1ccc(F)cc1)c1cccc(C)c1,43%,-15%,25%,-51%,44%,4%,.,.,.,.,.,
COc1ccc(-c2noc(CSc3nnc(-c4ccncc4)n3-c3ccc(C)c(C)c3)n2)cc1,7%,-24%,?,13µM*,23%,-5%,?,?,-2%,?,?,
CCC1CCCCN1CCCNC(=O)c1ccc2c(c1)N(Cc1ccccc1F)C(=O)c1ccccc1S2(=O)=O (configuration not stated),-17%,?,?,8.9µM*,-2%,?,-21%,4%,-14%,?,?,
O=C(c1ccc(CS(=O)c2ccccc2Cl)o1)N1CCN(c2cccc(C(F)(F)F)c2)CC1 (configuration not stated),-3%,-26%,?,12µM*,-2%,?,-14%,?,-1%,-39%,?,PMP22 HiBiT cnf=?
COc1ccc(OC)c(CNS(=O)(=O)c2ccc3[nH]c4c(c3c2)CCCCC4)c1,14%,-18%,39%,15µM*,9%,-8%,-11%,?,2%,1%,-16%,
CCCN(CCC)CCCNC(=O)c1cnn(-c2ccc(F)cc2)c1-n1cccc1,-14%,-4%,-14%,-23%,5%,-7%,.,.,.,.,.,
Cc1cccc(NC(=O)Cn2c(/C=C/c3ccccc3)nc3ccccc32)c1,.,.,0%[1.84 µM],.,.,.,.,.,.,.,.,
CCOC(=O)c1ccc(NC(=O)c2nn(C)c3c2COc2ccccc2-3)cc1,0%,-5%,-2%,-6%,6%,1%,.,.,.,.,.,
OCCn1cc(-c2cnc3nnn(Cc4ccc5ncccc5c4)c3n2)cn1,-22%,.,.,.,.,.,.,.,.,.,.,
c1ccc(N2CCN(c3ncnc4c3nc3n4CCCC3)CC2)cc1,16%,?,-13%,?,-11%,1%,.,.,.,.,.,
COc1ccc(CCNc2ncnc3onc(C)c23)c(OC)c1,4%,?,-27%,4µM*,-5%,1%,-18%,4%,-17%,?,4µM*,
Cc1cc(C)c(NC(=O)Cn2c(=O)n(Cc3ccco3)c(=O)c3ccc(C(=O)NC4CCCC4)cc32)c(C)c1,-7%,14%,-4%,5µM*,1%,-7%,-13%,8%,-17%,22µM*,12µM*,PMP22 HiBiT cnf=17%
CC(NC(=O)c1cccc(Nc2nc3ccccc3n3nnnc23)c1)c1ccccc1 (configuration not stated),-8%,?,-17%,11µM*,-3%,-15%,-1%,5%,4%,17µM*,?,
O=C(NCCc1csc(-c2ccc(F)cc2)n1)c1cccc(F)c1,-4%,25%,-14%,?,-15%,-1%,.,.,.,.,.,
CCOc1ccc(-n2ccnc2SCC(=O)Nc2nc3ccc(C)cc3s2)cc1,4%,3%,12%,8.9µM*,8%,-16%,-2%,?,-6%,-1%,-21%,
